Reference: PubChem BioAssay (NCATS)
Inconclusive results are not listed. Values without a mark were called inactive. The source made the active and inactive calls. The call rests on the fitted dose curve; in most records, active means well fitted cell-killing curve with a large enough effect; inconclusive means small, poorly fitted or top-dose-only effect, or effect the other way; inactive means no such curve, though single readings can be large or run the other way.
Potency means the concentration at half of the fitted maximal effect.

Experiment: Viability qHTS for spleen associated tyrosine kinase inhibitor (SYKi) drug resistant MV4-11 cells (AID 1963824); further: nearly all actives have a fitted effect of over 35% in size
Conditions: SYKi-resistant MV4-11 viability, CellTiter-Glo, 72 h; series mostly up to 45 µM; viability, % of control: at the top concentration
Outline: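 CellTiter-Glo luminescence, read 10 min after reagent addition, reports viability after a 72 hr compound exposure. Cells are an MV4-11 line made resistant to SYK inhibition, seeded at 500 per well onto compound-containing plates.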
With `O=S(=O)(c1ccccc1)N(CC(F)(F)F)c1ccc(C(O)(C(F)(F)F)C(F)(F)F)cc1` the Potency was 8.2 µM (active).
In the case of `C=C(C)C1CCC2(C(=O)O)CCC3(C(=O)O)C(CCC4C5(C)CCC(O)C(C)(C(=O)O)C5CCC43C)C12` (centres undefined), the “viability, % of control” value was 71.1% [at 17.3 µM].
In the case of `CN1CCN(C2=Nc3ccccc3Nc3ccc(OS(=O)(=O)C(F)(F)F)cc32)CC1`, the Potency was 20.6 µM (active).
In the case of `COc1cc(Br)c(S(=O)(=O)Nc2ccc(Cl)c(O[C@@H]3CCN(C)C3)c2)cc1OC`, the Potency was 6.51 µM (active).
With `CN[C@@H]1[C@H](O[C@H]2[C@H](O[C@@H]3[C@@H](O)[C@H](O)[C@@H](N=C(N)N)[C@H](O)[C@H]3N=C(N)N)O[C@@H](C)[C@]2(O)CO)O[C@@H](CO)[C@H](O)[C@H]1O` the “viability, % of control” value was 93.4%.
For `CC(=O)O[C@@H]1CC2C(/C=C(\C)C(=O)[C@@]3(O)C[C@@H](C)[C@H](OC(=O)c4ccccc4)C3/C=C/1C)C2(C)C` (some centres undefined), the Potency was 10 µM (active).
In the case of `C=C[C@H]1[C@H](O[C@@H]2O[C@H](CO)[C@@H](O)[C@H](O)[C@H]2O)OC=C2C(=O)N3Cc4c([nH]c5ccccc5c4=O)[C@@H]3C[C@H]21`, the “viability, % of control” value was 91.2% [at 17.3 µM].
For `CC(C)=CCc1c(O)cc2oc3cc(C)cc(O)c3c2c1C`, the Potency was 23.1 µM (active).
In the case of `N#Cc1ccc(Cn2cncc2CN2CCN(c3cccc(Cl)c3)C(=O)C2)cc1`, the Potency was 2.95 µM (active).
In the case of `COc1ccc(/C=C/C(N)=O)cc1OC`, the “viability, % of control” value was 99.6%.
With `NC(N)=NCCC[C@H](NC(=O)c1sccc1NS(=O)(=O)c1cccc2nsnc12)C(=O)O` the “viability, % of control” value was 74.7%.
With `CO/N=C(/C(=O)N[C@@H]1C(=O)N2C(C(=O)OCOC(=O)C(C)(C)C)=C(C)CS[C@H]12)c1csc(N)n1` the Potency was 23.7 µM (active).
In the case of `CCCCNc1c(C(=O)OCC)c(C)nc2c1cnn2CC`, the “viability, % of control” value was 76.4%.
In the case of `COC(=O)C1C(c2ccc(O)cc2)C(C(=O)OC)C1c1ccc(O)cc1` (centres undefined), the Potency was 10.1 µM (active).
With `C/C=C(\C)C(=O)OC1C(C)C2(O)C(C=C(CO)CC3(O)C(=O)C(C)=CC32)C2C(C)(C)C12OC(C)=O` (centres undefined) the Potency was 0.112 µM (active).
With `CNc1cc2[nH]c(=O)n(-c3ccc(NC(=O)NS(=O)(=O)c4ccc(Cl)s4)cc3)c(=O)c2cc1F` the “viability, % of control” value was 83.1%.
With `C=C1CC2C3(C)C(O)CC(=O)C(C)(C)C3C(O)C(OC(C)=O)C2(C)C2C(=O)OC(C)(C(=O)OC)C(=O)C12C` (centres undefined) the Potency was 6.32 µM (active).
In the case of `O=C1[C@H](Cc2ccc(O)cc2)N2C(=O)CCN(C(=O)NCc3ccccc3)[C@H]2CN1Cc1cccc2ccccc12`, the Potency was 1.48 µM (active).
In the case of `C/C(=N\NC(=S)N1CCC1)c1ccccn1`, the Potency was 0.0074 µM (active).
With `O=C1OC2(c3ccc(O)cc3Oc3cc(O)ccc32)c2ccccc21` the “viability, % of control” value was 57.2%.
In the case of `CC(=O)NC(C(=O)O[C@H]1CCC(C)(C)[C@@H]2CC=C3C(=O)OCC3(O)[C@@]12C)C(C)C` (some centres undefined), the Potency was 3.6 µM (active).
With `O=C(/C=C/c1ccccc1)OC[C@]12O[C@H]1[C@@H](O)[C@@H]1C=CO[C@@H](O[C@@H]3O[C@H](CO)[C@@H](O)[C@H](O)[C@H]3O)[C@@H]12` the “viability, % of control” value was 91.5% [at 17.3 µM].
For `CC1OC2OC3C(OCC(O)C3O)OC(=O)C34CCC(C)(C)CC3C3=CCC5C6(C)CC(O)C(OC7OC(CO)C(O)C(O)C7OC7OCC(OC(=O)CC(C)(O)CC(=O)OC1C(OC1OCC(O)C(O)C1O)C2O)C(O)C7O)C(C)(CO)C6CCC5(C)C3(C)CC4O` (centres undefined), the Potency was 1.78 µM (active).
In the case of `Cn1c(=O)c2c(ncn2Cc2ccc(C(C)(C)C)cc2)n(C)c1=O`, the Potency was 1.16 µM (active).
With `C[C@@H]1O[C@@H](O[C@H]2[C@H](O)[C@@H](C(=O)O)O[C@@H](O[C@H]3CC[C@@]4(C)C(CC[C@]5(C)C4CC=C4C6CC(C)(C)CC[C@]6(C(=O)O)CC[C@]45C)C3(C)C)[C@@H]2O[C@@H]2OC[C@@H](O)[C@H](O)[C@H]2O)[C@H](O)[C@H](O)[C@H]1O` (some centres undefined) the viability, % of control was 92.4% [at 9.25 µM].
In the case of `CC1=CC(=O)C2C(C)(C)CCC[C@]2(C)[C@H]1CC[C@H](C)CC(=O)O` (some centres undefined), the “viability, % of control” value was 74.9%.
With `C=C[C@](C)(CC/C=C(\C)C(=O)O)O[C@@H]1OC[C@H](O)[C@H](O)[C@H]1O` the “viability, % of control” value was 81.4%.
With `Nc1nc2c(c(=O)[nH]1)N1CN(c3ccc(C(=O)N[C@@H](CCC(=O)O)C(=O)O)cc3)CC1CN2` (some centres undefined) the Potency was 0.833 µM (active).
With `CO[C@H]1C[C@@H]2CC[C@@H](C)[C@@](O)(O2)C(=O)C(=O)N2CCCC[C@H]2C(=O)O[C@H]([C@H](C)C[C@@H]2CC[C@@H](OC(=O)C(C)(CO)CO)[C@H](OC)C2)CC(=O)[C@H](C)/C=C(\C)[C@@H](O)[C@@H](OC)C(=O)[C@H](C)C[C@H](C)/C=C/C=C/C=C/1C` the Potency was 10.2 µM (active).
